The whole screen tested about 360,000 compounds, of which about 7,300 (2%) were called active. What follows is part of a selection rich in actives, with near analogues and random picks from the rest. Values without a mark were called inactive. Rule as the data show it: active = inhibition above about 50%; inactive = the rest.
Assay: blockers of TWEAK-induced Fn14 reporter activity – luciferase reporter cells, uHTS, primary screen (AID 1159606)
Conditions: TWEAK-stimulated Fn14 reporter cells, luciferase luminescence, 8 h; at 10 µM; stronger effect = higher value

SMILES	inhibition
O=C(CSc1nnc(-c2cccnc2)n1Cc1ccco1)c1ccc(Cl)c(Cl)c1	62.2% (active)
CCCCN1C(=O)C(CC(=O)NCc2cccs2)CC(C(=O)N2CCCCCC2)=C1C (stereo not given)	-6.58%
CCOc1ccc(NS(=O)(=O)c2ccc(C(=O)NC3CCN(Cc4ccccc4)CC3)cc2)cc1	10.7%
COc1ccc(NC(=O)CCCNC(=O)Cn2cnc3sc4c(c3c2=O)CCCC4)cc1OC	4.82%
COc1c(C)c2c(c(O)c1C/C=C(\C)CCC(=O)O)C(=O)OC2	-6.73%
O=C1CCCCN1CCCC(=O)N1CCCC(Nc2ccc(F)cc2)C1 (stereo not given)	10.3%
CC1CCCC(C)N1/N=C/c1ccccc1OC(F)F (stereo not given)	-5.12%
Cc1nc2cc(NCc3cccs3)ccc2n1C	-6.1%
Cn1c(-c2ccc(C(F)(F)F)cc2)cc2onc(-c3ccccc3)c2c1=O	51.4% (active)
Cc1ccc(NC(=O)c2ccco2)cc1	-27.8%
CCOc1ccc(NC(=S)N2CCC(NC(=O)c3ccccc3)CC2)cc1	-4.25%
COc1ccc(/C=N/NC(=O)C(C)N(c2ccc(OC)cc2)S(C)(=O)=O)cc1 (stereo not given)	6.28%
O=C(Nc1ccc(OC(F)(F)F)cc1)c1ccc2c(c1)no[n+]2[O-]	60.4% (active)
COC(=O)[C@]12CCCCC=C1N(Cc1ccccc1)C(=O)[C@H](CC(=O)NCc1ccc(C)o1)C2	9.51%
CCc1ccccc1N1CN(Cc2ccco2)CNC1=S	-34%
CCC(NC(=O)c1ccccc1NC(=O)c1ccccc1)C(=O)NNC(=O)CSc1nc2ccccc2o1 (stereo not given)	-0.91%
Cc1cc2nc(-c3ccc(F)cc3)c(Cc3ccsc3)n2c(C)c1Br	0.39%
O=C(COC(=O)c1ccc(NS(=O)(=O)c2cccs2)cc1O)Nc1ccc(F)cc1	1.2%
NS(=O)(=O)c1ccc(NC(=O)COC(=O)c2c3c(nc4ccccc24)/C(=C\c2ccc4c(c2)OCO4)CCC3)cc1	55.8% (active)
O=S1(=O)C[C@@H](N2CCN(CCO)CC2)[C@H](COCc2ccccc2)N1	7.64%

SMILES	inhibition
COc1cc(SC)ccc1C(=O)Nc1nc(C)cs1	102% (active)
Cc1cnc(NC(=O)c2ccccn2)s1	55.5% (active)
NC(=O)COC(=O)c1sc2cc(F)ccc2c1Cl	-16.4%
C=CCn1c(SCC(=O)NC(=O)Cc2ccccc2)nc2ccccc2c1=O	14%
COc1cccc(N(CC(=O)NC2CCCCCC2)S(=O)(=O)c2ccccc2)c1	-34.4%
CCc1ccc(CN(C)C(=O)CCc2nnc(-c3ccc(-c4ccccc4)cc3)o2)nc1	35.3%
Cc1ccc(C)c(NC(=O)CN(C)C(=O)c2ccc3ncsc3c2)c1	1.46%
CCN(CC)CCn1cnc2c1c(=O)n(CCOC(=O)c1cc(OC)c(OC)c(OC)c1)c(=O)n2C	-2.5%
COc1ccccc1NS(=O)(=O)c1ccc(C(=O)N2CCN(c3ccccc3O)CC2)cc1	9.79%
CCCCc1c(-c2ccc(Br)cc2)ncn1CCc1ccccc1OC	38.9%
CC1(C(=O)NNC(=S)NCC2CCCO2)CC1(Cl)Cl (stereo not given)	5.56%
CCOc1ccc(/C(O)=C2\C(=O)C(=O)N(c3ccc(OC)cc3)C2c2ccccc2[N+](=O)[O-])cc1 (stereo not given)	68.4% (active)
Cc1cccc(N2CCN(C(=O)CCS(=O)(=O)c3ccc4c(c3)NC(=O)C(C)S4)CC2)c1C (stereo not given)	50.6% (active)
FC(F)(F)c1ccccc1Cc1c(-c2ccccc2)nc2c3ccccc3ccn12	8.37%
O=C(Nc1nnc(C2CC2)s1)c1ccccn1	65.5% (active)
CC1CN(C(=O)c2cc(COc3c(F)cccc3F)on2)CCN1C (stereo not given)	-6.71%
O=C1c2ccncc2C(=O)N1C1CCCCC1	-3.74%
CCN1C[C@@H]2[C@@H]3C(=O)N(C)C(=O)[C@@H]3[C@](C)(C1=O)N2C(=O)c1ccccc1	11.5%
COc1cc(-c2n[nH]c(=S)n2Cc2ccccc2)cc(OC)c1OC	-2.96%
CC(=O)C12CC(C)=C(C)CC1CC1C3CCC4=CC(=O)CCC4(C)C3CCC12C (stereo not given)	-12.9%

SMILES	inhibition
COc1cc(/C=C/C(=O)OCC(=O)Nc2cccc(Oc3ccccc3)c2)ccc1O	14.2%
CCCc1nc2scc(-c3ccc(C)cc3)c2c(=O)n1N	17.3%
O=C1CSC(=S)N1c1ccc(Cl)c(Cl)c1	49.6%
COc1cc(N2C(=O)CSC2=S)cc(OC)c1OC	58.5% (active)
C[C@H](CO)N1C[C@H](C)[C@H](CN(C)C(=O)c2ccncc2)OCc2ccccc2-c2c(n(C)c3ccccc23)C1=O	2.05%
COc1ccc(N2CCN(C(=O)C3CCN(S(=O)(=O)c4ccc(C)cc4)CC3)CC2)cc1	-13.2%
COc1cc(OC)cc(C(=O)NCCSCc2ccc(Cl)cc2)c1	0.23%
CC1CN(C(=O)CN2C(=O)NC(C)(c3ccccc3)C2=O)CC(C)O1 (stereo not given)	0.1%
Cc1cnc(NC(=O)Cn2cnc3c2c(=O)n(C)c(=O)n3C)s1	6.18%
O=C(OC1CCOC1=O)c1cccc(S(=O)(=O)Nc2ccc(F)cc2)c1 (stereo not given)	2.12%
CCCCCCc1cc2cc(-c3nnc(-c4ccccc4)o3)c(=O)oc2cc1O	69.9% (active)
Nc1ccc(S(=O)(=O)Nc2nccc(/C=C/c3ccc(Br)s3)n2)cc1	-5.92%
CCCc1ccc(S(=O)(=O)N2CCN(C(=O)c3cc(C)on3)CC2)cc1	23.6%
CCc1ccc2c(c1)C1(NN=C(c3ccccc3)S1)C(=O)N2 (stereo not given)	87.5% (active)
O=c1c2sccc2nc(SCc2cc(=O)n3ccccc3n2)n1-c1ccc(Br)cc1	-8.13%
NC(=O)[C@H]1CC2(CC(c3cccc(NC(=O)[C@H]4CCC(=O)N4)c3)=NO2)CN1C(=O)c1ccccc1C(=O)c1ccccc1 (stereo not given in full)	-12.2%
CCOC(=O)[C@]12CCC=C1N(Cc1cccc3ccccc13)C(=O)[C@H](CC(=O)NCc1cccc(C(F)(F)F)c1)C2	13.4%
COC(=O)c1ccc2nc(C3CCCCC3)c(Cc3cccc(F)c3)n2c1	-20.2%
Cc1ccc(Cc2c(-c3ccccc3)nc3ccc(Cl)cn23)cc1	-20.8%
Cc1ccn2c(-c3csc(Nc4ccc(C(=O)O)cc4)n3)c(C)nc2c1	21.8%
